Laboratory results reported in PubChem BioAssay AID741 (SRMLSC, 2007).
Inconclusive results are not listed. Calls of active or inactive are those of the source. No stated cut-off is given here; in the data, active means toxicity enhancement factor above about 0.054; inconclusive means between about 0.00067 and that limit; inactive means weaker than that.

Test: reversers of MRP drug resistance, dose response, cell-based (AID 741)
Conditions: MRP-overexpressing cells, viability with/without cytotoxic drug; slope difference: measured here: slope difference tox minus reversal, stronger effect = higher value; toxicity enhancement factor: stronger effect = higher value; viability: measured here: viability series, compound alone, at 10 µM, stronger effect = lower value

SMILES | slope difference | toxicity enhancement factor | viability
CCOC(=O)N1CCC(Nc2c(Nc3cccc(CC)c3)c(=O)c2=O)CC1 | 5.23 | 0.268 (active) | 73.6%
CCOc1ccccc1Nc1nc(N)nc(CN(C)C2CCCCC2)n1 | -0.105 | -0.0012 (inactive) | 92.2%
Cc1ccc(/C=N/Nc2nc(Cl)c(Cl)cc2Cl)s1 | -0.0549 | -0.0006 (inactive) | 99.8%
O=C(O)Cc1ccc(-c2ccccc2)cc1 | -0.343 | -0.0033 (inactive) | 99.6%
C=CCOc1nc2c(c(=O)n(C)c(=O)n2C)n1Cc1c(Cl)cccc1Cl | -0.654 | -0.0108 (inactive) | 63.6%
c1ccc2c(N3CCOCC3)nc(-c3ccncc3)nc2c1 | -1.84 | -0.0239 (inactive) | 66.1%
CN1C(C(=O)Nc2ccccn2)=C(O)c2sccc2S1(=O)=O | -0.669 | -0.0064 (inactive) | 103%
COc1ccc(C)cc1-n1c(N)c(C#N)c(C#N)c1-c1ccc(OC)c(OC)c1OC | 2.33 | 0.077 (active) | 61.5%
Cc1cc(C)cc(OCc2nnc(SCC(=O)c3ccc(Br)cc3)o2)c1 | -0.893 | -0.0094 (inactive) | 92.3%
CN1C(=O)C(CC(=O)Nc2ccc3c(c2)Cc2ccccc2-3)N(C)C1=O (centres undefined) | -0.0851 | -0.0009 (inactive) | 94.5%
COC(=O)Nc1ccc(S(=O)(=O)Nc2cccc3ccccc23)cc1 | -0.0221 | -0.0003 (inactive) | 77.7%
C=CCN1C(=O)/C(=C2/Sc3ccccc3N2C)SC1=Nc1c(C)n[nH]c1C | 4.41 | 0.241 (active) | 66.9%
CC(Cc1ccc(O)c(O)c1)C(C)Cc1ccc(O)c(O)c1 (centres undefined) | -0.864 | -0.009 (inactive) | 86.2%
